From PubChem BioAssay AID434973 (Sanford-Burnham Center for Chemical Genomics, 2010)
Screen size: about 330,000 compounds; about 4,900 (1.5%) were called active.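 Rule for the calls: active = inhibition above about 50% at the single test dose (limit read from the data); inactive = the rest.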 The sample as a whole holds a higher share of actives than the screen did.

These compounds were tested against Sentrin-specific protease 7 (Homo sapiens) (UniProt Q9BQF6) (assay: blockers of human SENP7 peptidase activity – biochemical, luminescence, uHTS, primary screen (AID 434973;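 note: plate controls were DMSO with enzyme for no effect and no enzyme buffer wells for full effect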)). Conditions: recombinant SENP7, Z-RLRGG-aminoluciferin luminescence, 40 min; at 5 µM; stronger effect = higher value.
`Cc1cc(Nc2ccc(Br)cc2)nc2ccccc12` was tested, and the inhibition was 0.988% (inactive).
`N/C(=N\OC(=O)c1ccc2c(c1)OCO2)c1ccc(Br)cc1` was tested, and the inhibition was 71.1% (active).
`O=C1Nc2cc(C(=O)N3CCN(c4ccc(F)cc4)CC3)ccc2NC1CSCc1cccc(F)c1` (configuration not stated) was tested, and the inhibition was 8.91% (inactive).
With `O=S(=O)(NCCCc1ccccc1)c1ccc(Br)cc1` the inhibition was 5.53% (inactive).
`CSc1ccccc1-c1nnc(-c2ccc(Cl)cc2)o1` was tested, and the inhibition was 28.1% (inactive).
In the case of `COc1ccc(-c2cn3ccsc3n2)cc1`, the inhibition is reported as 58.5% (active).
`Cc1cc(C)nc(NC(=O)c2cccc([N+](=O)[O-])c2)c1` was tested, and the inhibition was 2.66% (inactive).
`Cc1cccc(-c2noc(-c3ccc(F)cc3)n2)c1` was tested, and the inhibition was 94.2% (active).
In the case of `Cc1nc2nc(COc3ccccc3)[nH]n2c(=O)c1Cc1ccccc1`, the inhibition is reported as -6.63% (inactive).
In the case of `Cc1ccc2[nH]cc(CCNC(=O)C3CCCCC3)c2c1`, the inhibition is reported as 5.37% (inactive).
In the case of `O=C(Nc1ccc(-c2nnc(-c3ccccc3)o2)cc1)C1CCCO1` (configuration not stated), the inhibition is reported as 60.2% (active).
In the case of `CCOC(=O)N1CCN(C(=O)COc2ccc3oc4c(c3c2)CCCC4)CC1`, the inhibition is reported as -3.39% (inactive).
`Cc1ccn2cc(C(=O)NC3CCN(Cc4ccccc4)CC3)nc2c1` was tested, and the inhibition was 5.68% (inactive).
For `O=C(Nc1nnc(C2CC2)s1)c1ccccn1`, the inhibition was 57.4% (active).
For `CC1CCc2c(c3ccccc3[nH]c2=O)O1` (configuration not stated), the inhibition was 4.43% (inactive).
`Cc1cnc(C(=O)N2CCCC(N3CCN(c4ccccc4F)CC3)C2)cn1` (configuration not stated) was tested, and the inhibition was -6.9% (inactive).
In the case of `CSc1cccc(NC(=O)CSc2ccccc2)c1`, the inhibition is reported as 4.87% (inactive).
In the case of `NCCCC[C@@H]1NC(=O)[C@H](CCC(=O)O)NC(=O)c2cc([N+](=O)[O-])cc(I)c2NCC[C@@H](C(N)=O)NC1=O`, the inhibition is reported as 0.545% (inactive).
For `COCC(C)n1c(SCC(=O)NC2CCCCC2C)nc2ccccc2c1=O` (configuration not stated), the inhibition was -6.63% (inactive).
With `CCOc1ccc(C(=O)COC(=O)c2ccc(-n3cnnn3)cc2)cc1` the inhibition was -0.201% (inactive).
With `O=C(c1ccc2nc(N3CCOCC3)sc2c1)N1CCN(c2ccc(Cl)cc2)CC1` the inhibition was 0.5% (inactive).
`COc1ccc(/C=N/Nc2ccccc2C(=O)O)cc1` was tested, and the inhibition was 94.3% (active).
`CCn1nccc1C(=O)Nc1ccc(Cl)c(Cl)c1` was tested, and the inhibition was 63.8% (active).
For `O=C(Oc1ccc(C(=S)N2CCOCC2)cc1)c1ccc(F)cc1`, the inhibition was 2.03% (inactive).
`CCCCCCSc1ccc(-c2nc3ccc(Cl)cn3c2NCc2ccccc2)cc1` was tested, and the inhibition was -2.53% (inactive).
For `CCC1CCCCN1C(=S)Nc1ccc(S(=O)(=O)Nc2ncccn2)cc1` (configuration not stated), the inhibition was -9.27% (inactive).
For `CC(C)C(=O)Nc1ccc(C(=O)NNC(=O)c2cccs2)cc1`, the inhibition was -0.683% (inactive).
`COC(=O)Cc1ccc(OC(=O)C2CCN(S(=O)(=O)c3ccc(OC)c(OC)c3)CC2)cc1` was tested, and the inhibition was -4.03% (inactive).
With `CC(C)COC(=O)n1c(=O)oc2ccc(S(=O)(=O)N3CCCCC3)cc21` the inhibition was -5.94% (inactive).
In the case of `O=S(=O)(NCc1ccccc1Br)c1ccccc1Br`, the inhibition is reported as 2.03% (inactive).
`CC(C)Oc1ccc(C(=O)NCC(=O)Nc2ccc3c(c2)CCC3)cc1` was tested, and the inhibition was 3.44% (inactive).
`CN(C(=O)Nc1ccc(Cl)cc1)n1cnc2ccccc2c1=O` was tested, and the inhibition was -9.71% (inactive).
`CC(C)(C)NC(=O)c1ccc(Cn2cc(C(F)(F)F)ccc2=O)cc1` was tested, and the inhibition was -6.25% (inactive).
With `CCc1cc(C(=O)Nc2nnc(C3CC3)s2)sc1C` the inhibition was -5.93% (inactive).
With `O=C(N/N=C/c1ccc2c(c1)OCO2)C(=O)N1CCCC1` the inhibition was 4% (inactive).
`O=C(COC(=O)CNS(=O)(=O)c1ccc(F)c(F)c1F)NC1CCCC1` was tested, and the inhibition was 4.55% (inactive).
For `O=C(O)c1ccc(N/N=C/c2ccc3ncccc3c2)cc1`, the inhibition was 99.3% (active).
`COc1ccc(OC)c(CNC(=O)c2cc(=O)[nH]c3ccc(S(=O)(=O)N4CCCC4)cc23)c1` was tested, and the inhibition was 0.442% (inactive).
With `COc1ccc(OC)c2[nH]c(=O)c(CCNC(=O)C(=O)c3c[nH]c4ccccc34)cc12` the inhibition was 4.26% (inactive).
`O=C(NC(Nc1nc2ccc([N+](=O)[O-])cc2s1)(C(F)(F)F)C(F)(F)F)c1ccccc1` was tested, and the inhibition was 3.23% (inactive).
For `CC(=O)Nc1ccc(NC(=O)CSc2nnc(COc3ccccc3C)n2CC2CCCO2)cc1` (configuration not stated), the inhibition was 5.76% (inactive).
With `COc1ccc(N(CC(=O)NC2CCCCC2)C(=O)CNC(=O)c2ccco2)c(OC)c1` the inhibition was 6.97% (inactive).
In the case of `Nc1ccc2nn(-c3ccc(Cl)cc3)nc2c1`, the inhibition is reported as 57.3% (active).
For `O=C(Cn1cnc2ccccc2c1=O)NNC(=O)c1ccccc1F`, the inhibition was -11% (inactive).
With `Nc1nonc1-c1noc(-c2ccc(Br)o2)n1` the inhibition was 9.66% (inactive).
In the case of `CCCCCc1ccc(-c2ccc(OCC)cc2)nc1`, the inhibition is reported as 11.8% (inactive).
In the case of `O=C(CSc1nncn1-c1cccnc1)N1CCOCC1`, the inhibition is reported as 5.85% (inactive).
`CCOC(=O)c1cccnc1NC(=O)c1ccncc1` was tested, and the inhibition was -6.19% (inactive).
For `COc1ccc(N=C(C)c2sc3ccccc3c2O)cc1`, the inhibition was 83.7% (active).
For `CC(C)(C)NS(=O)(=O)c1ccc(NC(=O)C2CCCO2)cc1` (configuration not stated), the inhibition was 3.51% (inactive).
For `O=C(Nc1cc(=O)[nH]c2ncnn12)c1ccccc1Cl`, the inhibition was 10.9% (inactive).
`COc1ccc(/C=N/OCC(=O)N(Cc2ccccc2)c2ccccc2C(=O)O)cc1` was tested, and the inhibition was 6.96% (inactive).
In the case of `O=C(c1ccc(F)cc1)n1cc(C(=S)N2CCOCC2)c2ccccc21`, the inhibition is reported as -1.66% (inactive).
`CCc1ccc(Oc2coc3cc(O)ccc3c2=O)cc1` was tested, and the inhibition was -2.69% (inactive).
For `c1ccc(-c2cc(-c3ccccc3)[nH]n2)cc1`, the inhibition was 54.4% (active).
`COc1ccc(C(=O)COC(=O)Cn2cnc3c2c(=O)n(C)c(=O)n3C)c(OC)c1` was tested, and the inhibition was -3.24% (inactive).
`Cc1ccc(-c2nc3ccccc3[nH]2)cc1N` was tested, and the inhibition was 94.4% (active).
For `COc1ccc(CNC(=O)COC(=O)c2c(C)nn(-c3ccccc3)c2C)cc1OC`, the inhibition was 4.03% (inactive).
In the case of `CCOc1ccc(N/C=C/C(=O)c2cc(OC)c(OC)c(OC)c2)cc1`, the inhibition is reported as -14.5% (inactive).
`COc1cc(Cl)cc(C2NC(=O)NC(C)=C2C(=O)NCc2ccccc2)c1O` (configuration not stated) was tested, and the inhibition was -4.23% (inactive).
`O=C1/C(=C/c2cccs2)CCC1C1CCCC1` (configuration not stated) was tested, and the inhibition was 70% (active).
In the case of `Cc1cc(C)nc(SCc2cn3c(C)cc(C)nc3n2)n1`, the inhibition is reported as 3.49% (inactive).
